Laboratory results from PubChem BioAssay AID1347426 (Functional Genomics Laboratory (NCATS/FGL), 2020).
In all, about 31,000 sequences went through this assay and about 1,400 (4.5%) were called active. This is one part of a sample in which actives are shown more often than they occur.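 Rule for the calls: active = median seed-adjusted z-score above 1 or below -1; inactive = the rest.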

experiment: Novel Modifiers of Survival Motor Neuron (SMN) Protein: Gene Identification via Genome-wide siRNA Screen; conditions: HEK293T SMN2-luciferase reporter, siRNA knockdown, 72 h; actives lie on both sides;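 note: luminescence tracks full-length SMN protein made from the SMN2 reporter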
Procedure, shortened: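 HEK293T cells stably expressing an SMN2 splicing/cDNA-luciferase reporter were reverse-transfected with a druggable-genome siRNA library and read by luminescence at 72 hours; hits defined by MAD score above 1.0 or below -1.0.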

Row | Sequence | median seed-adjusted z-score
1 | GCAUAUGGUUCUGAAGAUATT against GTF2E1 | 1.76 (active)
2 | CGCGGAAACUUGUCCCUAUTT against SP2 | -0.617 (inactive)
3 | UGACCUACGAGGAAAUUCATT against PFKFB4 | 0.149 (inactive)
4 | GGAACACGCUGACAGGACATT against FZR1 | 0.729 (inactive)
5 | ACAUCAACGUGGAACGAGATT against EIF4A1 | -1.05 (active)
6 | GGCGAACUGUUUUAGAAGATT against CCNB2 | 0.0328 (inactive)
7 | AGAAAGCUUUGGGCAAAUATT against EEF1B2 | 0.388 (inactive)
8 | CGAUAUCUGACGCAGCUAATT against RPS6KA2 | 0.139 (inactive)
9 | CUGCUACCUCUGACCCAAATT against DTD1 | -1.58 (active)
10 | AGGUGAAACUUCGAAGACATT against TRPM3 | -0.633 (inactive)
11 | CCAUUGUUCCAGACUUCUUTT against CMBL | 0 (inactive)
12 | CAUUAGCAGAUAUACUAUUTT against EEF1E1 | -1.45 (active)
13 | GGCUUCUUGUCCAACCCUATT against CILP | 0.0436 (inactive)
14 | CAACACCGCCCACAACAAATT against TRIM25 | 0.859 (inactive)
15 | GAAUUGCUCCACCAGAUAATT against NAALAD2 | -0.00068 (inactive)
16 | CUACCAUUUUCAUCGAGGATT against FREM3 | -0.565 (inactive)
17 | GGCCGUGUACUGUAUCAUUTT against NUP93 | 1.01 (active)
18 | CCAUCUCCAGUUGUAUUUUTT against CHKA | -0.558 (inactive)
19 | GGCUUCUUCUCGUGCAUCATT against KCNK3 | 0 (inactive)
20 | GGUUAUGAACUUUGGAUAATT against GPR103 | 0 (inactive)
21 | GCUUCGGAAUUCAGACAUUTT against NFATC4 | 0 (inactive)
22 | ACCCUGCUAUACUCCCUAUTT against MAPKAPK3 | -0.506 (inactive)

Row | Sequence | median seed-adjusted z-score
23 | GCUCCGCAAAUGUGGUUGATT against ZNF714 | 0 (inactive)
24 | CAAGGUCUGUAGUCAAAAUTT against ZNF677 | -0.441 (inactive)
25 | CAGUUCAUGUGGAUCAUCATT against GABARAPL2 | 0.528 (inactive)
26 | GCACAUCAAGUUCUAUACATT against SLCO2A1 | -0.0778 (inactive)
27 | CAAAAAUGAUUGCGAAUGATT against APOL4 | -0.54 (inactive)
28 | CUUUAACUGGGAUCACUGUTT against FOLR3 | 0 (inactive)
29 | CAACGAGAAUGACUGCUGATT against PTPDC1 | -0.191 (inactive)
30 | GAUCGGCACUUACACCUGUTT against OPHN1 | 0.692 (inactive)
31 | CAGUGUAUCUGAACCUAUUTT against EFTUD1 | -1.39 (active)
32 | CCUCAAAUGCAGUAUUUUUTT against HMOX1 | 0.45 (inactive)
33 | CUCUCAGACAAGCUACUGATT against CCL27 | 0 (inactive)
34 | GGAAGAGGAGUAGACCUUATT against RAB5A | 0.244 (inactive)
35 | AGUGGUCCCUUCACAGGAATT against GNRH2 | 1.13 (active)
36 | CCUGGAGCAUCGUAACAUUTT against F11 | -0.0319 (inactive)
37 | GCAUCGAGAUCCACGAAGATT against PITPNM3 | -0.0378 (inactive)
38 | GCUAAGUACAAAUCAUUCATT against FCN1 | 0.346 (inactive)
39 | ACAGAAUAAUGUACAAGAATT against POLR2K | -3.72 (active)
40 | GCAGUUUCGAAAUCAACGATT against TEX14 | -0.107 (inactive)
41 | GGACGACCGUGUAUAGUUUTT against RFESD | -0.503 (inactive)
42 | CAUUCGCAAAGGAUCGUGATT against PAPSS2 | -0.201 (inactive)
43 | GUUUCUCAGUACUUCCAGATT against APOA2 | -0.297 (inactive)
44 | CAAUCUCCGCAAAAAUGGATT against PCMT1 | 0.139 (inactive)

Row | Sequence | median seed-adjusted z-score
45 | GCAUAAUAAGGGUAGGGAUTT against DDX53 | -0.136 (inactive)
46 | GGUGCUGAAUGUGGAGUAATT against DNAJC3 | 0.502 (inactive)
47 | GGCCGUUACUUACCAGAGUTT against UROD | 1.11 (active)
48 | GCAUGAGUGUUGAUAGGUATT against AGTR2 | 0.204 (inactive)
49 | CAGUGCUGUUAGAAUAAAATT against ZNHIT1 | -0.497 (inactive)
50 | GGAAACCUCUGGACCUCUATT against ARID1A | -1.14 (active)
51 | CAGUGGACUUCCAACCCAATT against SF3A1 | -1.09 (active)
52 | CCUGCUUACCUGAUCAAAATT against SLC25A34 | -0.256 (inactive)
53 | GCACCAAACUUAGCUACGATT against DIS3L2 | -0.265 (inactive)
54 | GGAACUCUAUGGUCAUCUATT against SSTR1 | 0.285 (inactive)
55 | GAGAGUAUCGAAACCGUUUTT against GNPTAB | 0.296 (inactive)
56 | GGCAGGAGGUUUAAGAAGUTT against PPP3R2 | -0.143 (inactive)
57 | GGGAGUGACAUAUCCAAGATT against CCL26 | -0.01 (inactive)
58 | ACAACUUCAUAUCCAGCUUTT against ISLR2 | 0.263 (inactive)
59 | GCGAAAUUUUGGAUAUCAATT against KIF23 | -0.449 (inactive)
60 | CAGUCGACCAGUACAUCAATT against PMS1 | 0.0538 (inactive)
61 | GAACCAUGGAUGGUGAUAATT against ZNF287 | 0.0213 (inactive)
62 | GAAUAAAAACGACCUCUUUTT against LZTR1 | 0.293 (inactive)
63 | GAACUGUGAAUUAGAUGUATT against F9 | 0.332 (inactive)
64 | GGAGUGCGAUGGACAAUUUTT against LCT | 0.411 (inactive)
65 | CAGUGAAACUGCACCUCUATT against TGM1 | -0.286 (inactive)
66 | GCUAGAGAUUGACCAGAAATT against NUDC | -0.227 (inactive)

Row | Sequence | median seed-adjusted z-score
67 | CACCCGCGCUCAUGAGAAATT against KLC2 | 0.0706 (inactive)
68 | AGCUCCAUCUCGACCACAATT against FMOD | -1.32 (active)
69 | CAACCACAAUGUUCGUAAATT against GBF1 | -0.162 (inactive)
70 | GCAGAAGGCUCAGUAGCUATT against NAT5 | -0.0124 (inactive)
71 | CGUGUUUAUAAUUACCGAATT against MED14 | -3.22 (active)
72 | CAACAAGUGUCUAAAUGUUTT against GNG11 | 0.00609 (inactive)
73 | CAAGAGCAAGCAAACCUAATT against OLR1 | 0 (inactive)
74 | GACUCUAUGCUGAUAAUGATT against ADIPOQ | 0.557 (inactive)
75 | CACAGGUAAUCAUACCCUATT against NDUFA9 | -0.325 (inactive)
76 | GAGAUUCAUCGGUUCAAUATT against WRNIP1 | 0.00972 (inactive)
77 | CGACAUCAGCUGAUAAUCATT against NPY1R | 0.76 (inactive)
78 | GAUAAAAGGAUGGAUGAAATT against PRPF6 | -1.06 (active)
79 | GGAUCACGAUGAAGACAAATT against CTSL3 | 1.07 (active)
80 | GGAAAAACCUUCUACCUGATT against ZNF12 | -0.144 (inactive)
81 | GCAUAUAUCAAGAAUUCAATT against CLIC4 | -0.498 (inactive)
82 | CCAUAGCCCAAAUCAAGGATT against SIK2 | 0.055 (inactive)
83 | CCACAUAGGUCAGAAACGATT against CLDN17 | 0 (inactive)
84 | GCUCGUAAGUUGGUGAUCATT against TPM3 | 0.111 (inactive)
85 | GAAUGAUAUUGUCCAUCGATT against CDKL5 | -0.256 (inactive)
86 | GACUCAUACCAAUCACGAATT against JMJD1A | 0.466 (inactive)
87 | CUACUUCCGCAACCAGCUATT against UNC119 | 0.171 (inactive)
88 | GGCUGAUAGUUUAGGAGUUTT against EIF5B | 1.68 (active)

Row | Sequence | median seed-adjusted z-score
89 | CGAGAAGAGGAUUAAAGGATT against HAND1 | 0.161 (inactive)
90 | GAACUCAUGUCCGACAUAATT against STX1A | 0 (inactive)
91 | GGACUUUGAUUGCUAGCAATT against CTRC | -0.104 (inactive)
92 | GGGAAUAGCUUAUCUUGUUTT against RFC4 | -0.386 (inactive)
93 | GAAUCUACCUUGCUGCUCATT against G6PC | -0.628 (inactive)
94 | CUACAAGCAUCGAUAGUAATT against EIF4G3 | -0.0562 (inactive)
95 | GGAAUAUGCAUAUCAUGGATT against LNPEP | -0.386 (inactive)
96 | GCCCAAUACUUGCAAGUGATT against KCNA2 | -1.03 (active)
97 | GCUGAAGGCUUAUGAGUAUTT against KCNV2 | -1.13 (active)
98 | GACAAAUGUUUGGUCAAUUTT against A2BP1 | 1.17 (active)
99 | CAAUCUUCUUGGGAUUAUUTT against TRPC7 | 0.146 (inactive)
100 | CAAACCGAAUAGAAACUUUTT against PSMC1 | -2.23 (active)
101 | CAUCCAUUAUGACCUGCUATT against ACO2 | -1.57 (active)
102 | GGACAUGACAGCAACCUUUTT against EGR1 | 0.0836 (inactive)
103 | CCCUUUUCUUUAUCCCUGATT against IL9R | -1.33 (active)
104 | AGGACCAAAUGUCAAUUUATT against IL1RN | 0.283 (inactive)
105 | UGAUAUUGCUUAGUCCAUUTT against PRLHR | 0 (inactive)
106 | GGACAUCUGGGUGAAGUUUTT against SNRPF | -2.66 (active)
107 | AGAAGACCCGUAGACUGAATT against NEUROG2 | -0.366 (inactive)
108 | CCUUCAUCCGUAUCAUGGATT against POLD1 | -0.715 (inactive)
109 | GGGUGAUCUUGAUACUGCATT against TOP2B | 0.225 (inactive)
